TSHR agonist – agonists of human thyroid stimulating hormone receptor. Potency, µM (top dose mostly 57.1 µM), inactives show at the highest dose activation, usual class: activators. AID 926. 0.48% of 73,000 active. P16473. HEK293-CNG-TSHR cells (CNG channel as cAMP sensor), membrane potential dye, cAMP; active = well fitted activation curve with a large enough effect in the main read-out, with a control signal flat, not every such curve was filed as active; inconclusive = small, poorly fitted or top-dose-only effect, or a change in a side signal; inactive = no such curve, though single readings can be large or run the other way; % of control where 0% means no effect;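 also: the control signal comes from parental cells without the receptor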
Target sequence (P16473 whole entry, looked up): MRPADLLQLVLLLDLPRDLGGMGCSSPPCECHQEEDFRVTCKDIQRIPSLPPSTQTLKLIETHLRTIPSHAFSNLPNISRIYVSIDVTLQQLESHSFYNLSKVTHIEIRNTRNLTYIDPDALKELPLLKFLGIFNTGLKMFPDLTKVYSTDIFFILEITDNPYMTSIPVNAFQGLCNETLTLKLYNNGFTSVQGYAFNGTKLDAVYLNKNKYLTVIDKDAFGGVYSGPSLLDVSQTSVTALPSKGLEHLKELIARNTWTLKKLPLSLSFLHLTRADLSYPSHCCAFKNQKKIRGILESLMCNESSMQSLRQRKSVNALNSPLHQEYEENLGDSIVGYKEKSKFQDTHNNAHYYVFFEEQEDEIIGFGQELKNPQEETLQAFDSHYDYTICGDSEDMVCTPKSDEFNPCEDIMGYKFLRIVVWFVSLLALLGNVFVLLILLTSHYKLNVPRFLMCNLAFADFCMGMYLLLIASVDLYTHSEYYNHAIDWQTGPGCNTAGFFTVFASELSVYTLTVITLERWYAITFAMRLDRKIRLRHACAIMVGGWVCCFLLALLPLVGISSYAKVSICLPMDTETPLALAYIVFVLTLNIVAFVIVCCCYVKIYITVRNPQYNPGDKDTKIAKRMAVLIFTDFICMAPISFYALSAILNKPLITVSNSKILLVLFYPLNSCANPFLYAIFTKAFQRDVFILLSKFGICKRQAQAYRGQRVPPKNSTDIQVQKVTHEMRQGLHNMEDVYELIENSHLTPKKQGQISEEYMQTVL
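cAMP rise detected as CNG-channel membrane depolarization by fluorescent dye (emission 590 nm), 30 min after compound, following 60 min dye loading containing 100 uM RO 20-1724 at room temperature. Cells: TSHR/CNG HEK 293, with parental CNG HEK 293 as control.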
Caspase-1 inhib – caspase-1 (human) inhibition, allosteric or competitive; 0.03% of 75,000 active; P29466; Caspase-1 enzyme, Ac-WEHD-AFC fluorogenic rate; Potency, µM (titrated, usually from 57.5 µM), inactives show at the highest dose activity change, negative = inhibition, usual class: inhibitors;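 also: plate controls were vehicle for no effect and no substrate for full effect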
Caspase-7 inhib – blocks human caspase-7 allosterically or competitively | recombinant caspase-7, Ac-DEVD-AFC fluorescence rate | Potency, µM (top dose mostly 57.5 µM), for the others: at the top dose activity change, negative = inhibition, hits mostly inhibitors | 0.02% of 75,000 active | AID 889; active = well fitted inhibition curve with a large enough effect in the main read-out, with a control signal flat, not every such curve was filed as active; inconclusive = small, poorly fitted or top-dose-only effect, or a change in a side signal; also: % of control where 0% means no effect
HEK293 cAMP cs – parental HEK293 cAMP activation (counter-screen); parental HEK293 CNG cAMP sensor, membrane potential fluorescence; Potency, µM (series often up to 57.1 µM), for inactives: at the top dose activation, actives largely listed as activators; 2.5% of 73,000 active; also: % of control where 0% means no effect; nearly all actives have a fitted effect of over 55% in size
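Parental HEK 293 cells stably expressing a cAMP-gated CNG channel were loaded with membrane potential dye containing 100 uM RO 20-1724 for 60 min. Compound added for 30 min; depolarization read as fluorescence intensity at 590 nm.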
* marks the source's active call; other numbers are inactive results; [ ] = another dose, or the depositor's remark. Most compounds without a hit are left out; they make up all but 2.6% or so of the library. Unless noted, calls follow the shape of the dose curve; as a rule, active = well fitted curve in the direction sought with a large enough effect; inconclusive = small, poorly fitted or top-dose-only effect, or another doubt; inactive = no such curve, though single readings can be large; an effect the other way counts as inactive or inconclusive. Potency is read from the fitted curve at half-maximal effect.

What do the screens show for `Cc1cc(C)cc(OCc2nnc(SCC(=O)c3ccccc3)o2)c1`?
TSHR agonist: inconclusive; Caspase-1 inhib: 0.4%; Caspase-7 inhib: -5.0%; HEK293 cAMP cs: inconclusive

What do the screens show for `N#Cc1c(SCC(N)=O)nc2c(c1-c1ccc(O)cc1)CCCC2`?
TSHR agonist: 24.5%; Caspase-1 inhib: -3.7%; Caspase-7 inhib: -2.1%; HEK293 cAMP cs: 7.5%

What do the screens show for `COc1ccc(-c2nnc(CSc3nc4ccccc4c(=O)n3C)o2)cc1OC`?
TSHR agonist: inconclusive; Caspase-1 inhib: -0.7%; Caspase-7 inhib: 6.5%; HEK293 cAMP cs: 25.1µM*

How did CCC(C)C1C(C#N)=C(N)Oc2n[nH]c(-c3ccccc3)c21 (stereo not given) do in these assays?
TSHR agonist: inconclusive; Caspase-1 inhib: -1.8%; Caspase-7 inhib: 1.7%; HEK293 cAMP cs: 25.1µM*

How did CCCn1c(=O)c2ccccc2n2c(SCCOc3ccc(OC)cc3)nnc12 do in these assays?
TSHR agonist: inconclusive; Caspase-1 inhib: 2.5%; Caspase-7 inhib: -1.7%; HEK293 cAMP cs: inconclusive

Results for COc1ccc(/C=C\C(=O)Nc2ccccc2C(=O)O)cc1OC ?
TSHR agonist: 11.4%; Caspase-1 inhib: -0.6%; Caspase-7 inhib: 5.1%; HEK293 cAMP cs: 0.6%

How did CCC(c1nnnn1Cc1ccc(F)cc1)N1CCN(C2CCCCC2)CC1 (stereo not given) do in these assays?
TSHR agonist: inconclusive; Caspase-1 inhib: -2.7%; Caspase-7 inhib: -2.6%; HEK293 cAMP cs: 0.631µM*

Results for COc1ccc(CNc2nc(-c3cccc(NS(C)(=O)=O)c3)nc3ccccc23)c(OC)c1 ?
TSHR agonist: inconclusive; Caspase-1 inhib: -6.5%; Caspase-7 inhib: -5.8%; HEK293 cAMP cs: inconclusive

What do the screens show for `COc1ccc(Oc2nc(C)nc3c2oc2ccccc23)cc1`?
TSHR agonist: inconclusive; Caspase-1 inhib: -3.0%; Caspase-7 inhib: -2.5%; HEK293 cAMP cs: 25.1µM*

How did O=C(O)Cn1nc(-c2ccccc2)c2ccccc21 do in these assays?
TSHR agonist: 8.5%; Caspase-1 inhib: -1.7%; Caspase-7 inhib: 0.4%; HEK293 cAMP cs: 10.7%

Results for Cc1oc(-c2ccccc2F)nc1CS(=O)(=O)CC(=O)N1CCOCC1 ?
TSHR agonist: inconclusive; Caspase-1 inhib: -5.0%; Caspase-7 inhib: -1.8%; HEK293 cAMP cs: 31.6µM*

What do the screens show for `CCCC[C@@H]1C[C@H]1C(NC(=O)c1ccccc1)c1ccc(Cl)cc1` (stereo not given in full)?
TSHR agonist: inconclusive; Caspase-1 inhib: 5.0%; Caspase-7 inhib: -1.3%; HEK293 cAMP cs: inconclusive

How did CCOC(=O)C1=C(N)OC2=C(C(=O)CC(C)(C)C2)C1c1cccnc1 (stereo not given) do in these assays?
TSHR agonist: inconclusive; Caspase-1 inhib: -0.4%; Caspase-7 inhib: -0.5%; HEK293 cAMP cs: inconclusive

Results for CC1(C)Cc2cccc(OCC(=O)Nc3ccccc3N3CCOCC3)c2O1 ?
TSHR agonist: inconclusive; Caspase-1 inhib: -0.7%; Caspase-7 inhib: -1.2%; HEK293 cAMP cs: 20µM*

Results for COc1ccc2[nH]cc(CCNc3ncncc3-c3c(C)noc3C)c2c1 ?
TSHR agonist: 7.5%; Caspase-1 inhib: -3.7%; Caspase-7 inhib: -3.9%; HEK293 cAMP cs: 19.9%

What do the screens show for `O=C(C1CCCCC1)N1CCC(c2nc3c(nnn3Cc3ccccc3Cl)c(=O)[nH]2)CC1`?
TSHR agonist: 11.4%; Caspase-1 inhib: 0.0%; Caspase-7 inhib: inconclusive; HEK293 cAMP cs: 17.6%

How did CCCc1cc(C(=O)N(C2CCCCC2)C2CCCCC2)no1 do in these assays?
TSHR agonist: 20µM*; Caspase-1 inhib: 1.3%; Caspase-7 inhib: -0.7%; HEK293 cAMP cs: 24.6%

What do the screens show for `COC(=O)N1CCC[C@@]2(CCN(C(=O)Nc3cccc(F)c3)C2)C1`?
TSHR agonist: inconclusive; Caspase-1 inhib: -3.6%; Caspase-7 inhib: 0.0%; HEK293 cAMP cs: 7.94µM*

What do the screens show for `CCc1nc(N(CC)CC)c2oc3ccccc3c2n1`?
TSHR agonist: inconclusive; Caspase-1 inhib: 0.7%; Caspase-7 inhib: -2.2%; HEK293 cAMP cs: 15.8µM*

What do the screens show for `O=C(O)CCCn1nc(-c2ccccc2)c2ccccc21`?
TSHR agonist: inconclusive; Caspase-1 inhib: -2.3%; Caspase-7 inhib: -0.4%; HEK293 cAMP cs: 0.159µM*

Results for CCCSc1oc(-c2ccco2)nc1S(=O)(=O)c1ccccc1 ?
TSHR agonist: inconclusive; Caspase-1 inhib: -2.5%; Caspase-7 inhib: -6.1%; HEK293 cAMP cs: 25.1µM*

Source: PubChem (National Center for Advancing Translational Sciences (NCATS))
